Screening data deposited in PubChem BioAssay by National Center for Advancing Translational Sciences (NCATS).
Compounds with a hit are over-represented: about 3.8% of the library has one in this group of screens.
KAT2A inh: GCN5L2 (KAT2A) acetyltransferase inhibition; Q92830; GCN5L2 HAT assay, ThioGlo1 CoA-SH fluorescence; Potency, µM (top dose mostly 58.9 µM), inactives show at the top dose activity change, negative = inhibition, hits mostly inhibitors; 390,000 tested, 0.21% active; AID 504327
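GCN5L2 (20 nM) in 50mM HEPES pH 7.5, 0.1mM EDTA, 0.01% Tween-20 preincubated 15 min with compounds at room temperature. Reaction started with H3(1-25) 75uM, acetyl-CoA 70uM, ThioGlo1 50uM; CoA-thiol fluorescence (Ex340/Em540) read at 0 and 20 min.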
TrxR1 substrate: substrates of rat thioredoxin reductase 1; purified TrxR1 substrate turnover, NADPH consumption readout; 390,000 tested, 0.01% active; Potency, µM (highest dose often 114 µM), for the others: at the highest dose activity change, negative = substrate turnover; further: nearly all actives have a fitted effect of over 50% in size
Target sequence (O89049 whole entry, looked up): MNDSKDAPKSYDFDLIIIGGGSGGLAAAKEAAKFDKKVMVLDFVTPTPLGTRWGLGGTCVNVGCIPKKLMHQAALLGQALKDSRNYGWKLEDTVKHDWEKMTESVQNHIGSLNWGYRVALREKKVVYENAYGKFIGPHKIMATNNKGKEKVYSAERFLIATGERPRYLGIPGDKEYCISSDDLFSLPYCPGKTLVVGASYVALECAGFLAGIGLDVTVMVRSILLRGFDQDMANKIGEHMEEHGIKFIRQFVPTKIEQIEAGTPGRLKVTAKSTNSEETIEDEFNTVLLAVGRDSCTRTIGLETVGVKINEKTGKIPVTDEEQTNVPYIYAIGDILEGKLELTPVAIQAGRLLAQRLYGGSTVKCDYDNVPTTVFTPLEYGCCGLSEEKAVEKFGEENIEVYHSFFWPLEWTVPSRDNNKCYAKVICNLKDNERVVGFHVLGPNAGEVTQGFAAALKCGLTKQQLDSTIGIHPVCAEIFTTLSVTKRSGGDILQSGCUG
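Rat TrxR1, dispensed at 90 nM, was prereduced with 400 uM NADPH (final) for 5 min at ~22 deg C, then incubated with compound 15 min before 400 uM selenite. A first-read NADPH fluorescence drop versus no-compound background flagged substrates.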
Sfp PPTase inh: inhibitors of Bacillus subtilis Sfp phosphopantetheinyl transferase | 310,000 tested, 3.5% active | AID 1490 | Biochemical Sfp PPTase activity, qHTS | Potency, µM, without a hit: largest response in the series, negative = inhibition, most hits filed as inhibitors;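 further: the enzyme is Sfp with the accession as filed and its product quenches rhodamine fluorescence; 0% = enzyme reaction without inhibitor and -100% = no enzyme wells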
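After 15 min at room temperature with compound, 15 nM Sfp received 5 uM rhodamine-CoA plus 12.5 uM BHQ-2-ybbR (50 mM Hepes pH 7.6, 10 mM MgCl2). Rate came from the fluorescence difference over 30 min, ex 525/em 598 nm.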
GLS inhibitor: glutaminase GLS (human) inhibition | 410,000 tested, 0.21% active | AID 624170 | GLS enzymatic activity, qHTS titration | Potency, µM (doses to about 45.5 µM), for inactives: at the top dose activity change, negative = inhibition, hits mostly inhibitors | O94925
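Two-point fluorescence kinetic (t0, 30 min RT) for hKGA; glutamate detected via glutamate oxidase–HRP–Amplex Red. Substrate: 1 mM L-glutamine solution; buffer 45 mM KH2PO4, pH 8.2.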
VDR inh: vitamin D3 receptor (human) inhibition; VDR-SRC2-3 peptide fluorescence polarization, 2 h; Potency, µM, without a hit: max response, negative = inhibition, actives largely listed as inhibitors; 400,000 tested, 0.93% active
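Inhibition of the VDR/SRC2-3 peptide interaction is quantified by fluorescence polarization. Compounds (23 nl, pintool) incubate with the reagents for 2 hours at ambient room temperature.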
TrxR1 inh: rat TrxR1 inhibition | O89049 | recombinant rTrxR1, NADPH fluorescence consumption, selenite substrate | Potency, µM (series often up to 114 µM), without a hit: at the highest dose activity change, negative = inhibition, most hits filed as inhibitors | 390,000 tested, 1% active | AID 588453; further: nearly all actives have a fitted effect of over 65% in size
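Rat TrxR1 (90 nM in the dispensed reagent) was pre-reduced with 400 uM NADPH for 5 min at room temperature, then incubated with compound for 15 min. After 400 uM selenite was added, NADPH fluorescence (Ex 340/Em 450 nm) was followed for 8 min.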
Starred values were filed as active, the others as inactive; [ ] = dose if it differs, or a comment. The call rests on the fitted dose curve; in most records, active means well fitted curve in the direction sought with a large enough effect; inconclusive means small, poorly fitted or top-dose-only effect, or another doubt; inactive means no such curve, though single readings can be large; an effect the other way counts as inactive or inconclusive. Unless noted, on the % scale 0 is the no-effect control and ±100 the full control effect; potency means the concentration at half of the fitted maximal effect.

Screening COC(=O)CN1C(=O)[C@H]2[C@@H](c3ccc(C)o3)N3C(=O)CN(Cc4ccccc4)C(=O)[C@@]3(C)[C@H]2C1=O returned KAT2A inh 1.2%, TrxR1 substrate 10.3%[57.1 µM], Sfp PPTase inh 44.7µM*, GLS inhibitor 3.1%, VDR inh -12.5% and TrxR1 inh inconclusive.
COCc1nnc(NC(=O)c2cc(Cl)ccc2OC)s1 was read as KAT2A inh -4.0%, TrxR1 substrate 1.3%, Sfp PPTase inh -3.8%, GLS inhibitor -15.7%, VDR inh 18.2% and TrxR1 inh 6.6%.
O=C1OC(CN2CCOCC2)CN1N=Cc1ccc([N+](=O)[O-])o1 (configuration not stated) was read as KAT2A inh -17.6%, TrxR1 substrate -10.6%, GLS inhibitor 14.1%, VDR inh 9.8% and TrxR1 inh inconclusive.
For Cc1cc(C(=O)NC2CCCc3c2cnn3-c2ccccc2F)nc(C)n1 (configuration not stated) the results were KAT2A inh 0.8%, TrxR1 substrate -4.5%, Sfp PPTase inh -6.5%, GLS inhibitor -2.4%, VDR inh -14.2% and TrxR1 inh 6.6%.
COc1ccc(-c2coc3cc(O)ccc3c2=O)c(O)c1O was read as KAT2A inh inconclusive, Sfp PPTase inh -98.7% and VDR inh 50.1µM*.
CC(Oc1ccccc1F)c1ccnc2nc(/N=C/N(C)C)nn12 (configuration not stated) was read as KAT2A inh -2.7%, TrxR1 substrate 11.1%[57.1 µM], Sfp PPTase inh 9.8%, GLS inhibitor -2.8%, VDR inh -1.7% and TrxR1 inh -14.4%.
O=C(NC1CCCCCC1)C(=S)NC1CCCCC1 was read as KAT2A inh -0.9%, TrxR1 substrate -11.1%, Sfp PPTase inh 20µM*, GLS inhibitor -0.2%, VDR inh -9.8% and TrxR1 inh 14.0%[57.1 µM].
Cn1c2ccccc2c2nnc(SCc3nnc(-c4ccccc4)o3)nc21 was read as KAT2A inh 0.0% and Sfp PPTase inh 17.3%.
For Cc1ccc(S(=O)(=O)c2ncccc2[N+](=O)[O-])cc1 the results were KAT2A inh -1.9%, TrxR1 substrate -0.7%[57.1 µM], Sfp PPTase inh -12.7%, GLS inhibitor -7.3%, VDR inh inconclusive and TrxR1 inh 2µM*.
For CC(=O)NC(=O)NC1OC(=O)C(Cl)=C1Cl (configuration not stated) the results were KAT2A inh 1.6%, TrxR1 substrate -2.2%, Sfp PPTase inh -20.1%, GLS inhibitor 2.1%, VDR inh 2.2% and TrxR1 inh 1.58µM*.
Screening Cc1ccc(NS(=O)(=O)c2cc(NC(=O)c3ccc4c(c3)NC(=O)CS4)ccc2Cl)c(C)c1 returned KAT2A inh -10.5%, TrxR1 substrate -3.9%, Sfp PPTase inh 15.8µM*, GLS inhibitor 2.4%, VDR inh -22.9% and TrxR1 inh -3.4%.
`O=[N+]([O-])c1ccc(O)c(/C=N/n2cnc3ccccc32)c1` gave KAT2A inh 33.8%, TrxR1 substrate -17.9%, Sfp PPTase inh 6.6%, GLS inhibitor 19.8%, VDR inh -3.1% and TrxR1 inh -19.8%.
COC(=O)c1c(NC(=O)c2c(OC)cccc2OC)sc2c1CCCC2 was read as KAT2A inh -20.3%, TrxR1 substrate 56.6%, GLS inhibitor 1.8%, VDR inh -12.2% and TrxR1 inh 44.9%.
For Nc1cc2c(cc1[N+](=O)[O-])-c1ccccc1C2=NO the results were TrxR1 substrate -5.7%, GLS inhibitor -5.3%, VDR inh -24.2% and TrxR1 inh 4.0%.
`Oc1oc(-c2ccco2)nc1C=Nc1ccccc1` gave KAT2A inh -11.6%, TrxR1 substrate 2.6%, Sfp PPTase inh 17.4%, GLS inhibitor 18.3%, VDR inh 13.2% and TrxR1 inh -9.9%.
For COc1ccc(-c2nc3c(C#N)c[nH]n3c2NC2CCCC2)c(OC)c1 the results were KAT2A inh -7.7%, TrxR1 substrate 7.1%, GLS inhibitor 12.6µM*, VDR inh 12.1% and TrxR1 inh 20.4%.
For CC(=O)c1ccc(N2CCN(C(=O)C3CCN(S(=O)(=O)c4ccc(F)cc4)CC3)CC2)cc1 the results were KAT2A inh -3.3%, TrxR1 substrate -0.4%, GLS inhibitor -6.6%, VDR inh 10.5% and TrxR1 inh 12.8%.
Cn1c(=O)c(=O)n(C)c2cc(N3CCCC3)c(NS(=O)(=O)c3ccc(Cl)cc3)cc21 was read as KAT2A inh -14.5%, TrxR1 substrate -0.6%, Sfp PPTase inh -10.1%, GLS inhibitor -10.4%, VDR inh -21.8% and TrxR1 inh 35.5µM*.
`CCN(CC)S(=O)(=O)c1cccc(NC(=O)COC(=O)/C=C/c2ccco2)c1` gave KAT2A inh -20.5%, TrxR1 substrate -10.3%, Sfp PPTase inh 28.2µM*, GLS inhibitor -1.2%, VDR inh -11.5% and TrxR1 inh inconclusive.
Screening CC(=O)c1c(N2CCN(CCO)CC2)nc(=S)n(-c2ccccc2)c1C returned KAT2A inh -9.8%, TrxR1 substrate -5.7%[57.1 µM], Sfp PPTase inh 29.2%, GLS inhibitor 29.2%, VDR inh -12.5% and TrxR1 inh 8.8%[57.1 µM].
O=C(/C=C/c1cccs1)c1ccc(Br)cc1 was read as KAT2A inh -10.4%, TrxR1 substrate -10.7%, Sfp PPTase inh -13.0%, GLS inhibitor -2.6%, VDR inh 50.1µM* and TrxR1 inh -33.6%.
For O=C(NC1CCCC1)c1cnn2c(C(F)(F)F)cc(-c3ccco3)nc12 the results were KAT2A inh -15.8%, TrxR1 substrate 17.0%, Sfp PPTase inh 2.4%, GLS inhibitor 9.3%, VDR inh -3.9% and TrxR1 inh inconclusive.
Cc1cccc(NC(c2ccc(C)s2)c2ccc3ccc(C)nc3c2O)n1 (configuration not stated) was read as KAT2A inh -3.0%, TrxR1 substrate -5.4%, Sfp PPTase inh -2.7%, GLS inhibitor -12.9%, VDR inh inconclusive and TrxR1 inh 70.8µM*.
Screening NS(=O)(=O)c1ccc(NC(=S)NCc2ccc(Cl)cc2)cc1 returned KAT2A inh -19.5%, TrxR1 substrate 0.2%, Sfp PPTase inh 22.4µM*, GLS inhibitor -17.6%, VDR inh inconclusive and TrxR1 inh 6.7%.
`CC(=O)c1ccc(NC(=O)CCCC(=O)c2ccccc2)cc1` gave KAT2A inh -13.9%, TrxR1 substrate 7.5%, Sfp PPTase inh 9.3%, GLS inhibitor 1.0%, VDR inh 1.3% and TrxR1 inh 29.5%.
Screening Cc1ccc(N2CCN(C(=S)c3ccc(-c4ccccc4[N+](=O)[O-])o3)CC2)cc1 returned KAT2A inh -12.5%, TrxR1 substrate -7.3%, Sfp PPTase inh 17.8µM*, GLS inhibitor 14.4%, VDR inh inconclusive and TrxR1 inh -20.4%[57.1 µM].
Screening COc1ccc(OC)c(-c2nc3ccccc3nc2-c2ccccc2)c1 returned KAT2A inh -7.9%, TrxR1 substrate -7.6%[57.1 µM], Sfp PPTase inh -10.1%, GLS inhibitor -1.6%, VDR inh 9.9% and TrxR1 inh 16.5%[57.1 µM].
For Cn1nnnc1SCC(=O)N1CCc2ccccc21 the results were KAT2A inh -18.2%, TrxR1 substrate 3.9%, Sfp PPTase inh -6.4%, GLS inhibitor 6.5%, VDR inh 12.0% and TrxR1 inh 10.6%.
